Assay results: PubChem BioAssay AID1511 (Johns Hopkins Ion Channel Center, 2009)
The campaign covered roughly 310,000 compounds. About 1,600 (0.52%) were called active. The entries come from a sample that favours actives as a whole. Unmarked numbers belong to inactive results.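 The calls were made as follows: active = activation above the mean of controls blocked by dofetilide plus 5 SD; inactive = the rest.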 Square brackets hold non-standard residues; d marks the D form. Peptide text beside a SMILES is read from it. ξ: configuration not given here. ξM = CSCCC(N)C(=O)O

What follows are compounds tested against Voltage-gated inwardly rectifying potassium channel KCNH2 (Homo sapiens) (UniProt Q12809) (assay: hERG rescue from dofetilide block, primary screen, cell-based, CHO-hERG, FluxOR thallium flux, dofetilide IC70 (AID 1511;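 also: thallium influx through hERG after potassium depolarization seen as dye fluorescence rise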)). Conditions: dofetilide IC70 present, at 10 µM, stronger effect = higher value.
Sequence of Voltage-gated inwardly rectifying potassium channel KCNH2 (Homo sapiens) (Q12809 whole entry, looked up): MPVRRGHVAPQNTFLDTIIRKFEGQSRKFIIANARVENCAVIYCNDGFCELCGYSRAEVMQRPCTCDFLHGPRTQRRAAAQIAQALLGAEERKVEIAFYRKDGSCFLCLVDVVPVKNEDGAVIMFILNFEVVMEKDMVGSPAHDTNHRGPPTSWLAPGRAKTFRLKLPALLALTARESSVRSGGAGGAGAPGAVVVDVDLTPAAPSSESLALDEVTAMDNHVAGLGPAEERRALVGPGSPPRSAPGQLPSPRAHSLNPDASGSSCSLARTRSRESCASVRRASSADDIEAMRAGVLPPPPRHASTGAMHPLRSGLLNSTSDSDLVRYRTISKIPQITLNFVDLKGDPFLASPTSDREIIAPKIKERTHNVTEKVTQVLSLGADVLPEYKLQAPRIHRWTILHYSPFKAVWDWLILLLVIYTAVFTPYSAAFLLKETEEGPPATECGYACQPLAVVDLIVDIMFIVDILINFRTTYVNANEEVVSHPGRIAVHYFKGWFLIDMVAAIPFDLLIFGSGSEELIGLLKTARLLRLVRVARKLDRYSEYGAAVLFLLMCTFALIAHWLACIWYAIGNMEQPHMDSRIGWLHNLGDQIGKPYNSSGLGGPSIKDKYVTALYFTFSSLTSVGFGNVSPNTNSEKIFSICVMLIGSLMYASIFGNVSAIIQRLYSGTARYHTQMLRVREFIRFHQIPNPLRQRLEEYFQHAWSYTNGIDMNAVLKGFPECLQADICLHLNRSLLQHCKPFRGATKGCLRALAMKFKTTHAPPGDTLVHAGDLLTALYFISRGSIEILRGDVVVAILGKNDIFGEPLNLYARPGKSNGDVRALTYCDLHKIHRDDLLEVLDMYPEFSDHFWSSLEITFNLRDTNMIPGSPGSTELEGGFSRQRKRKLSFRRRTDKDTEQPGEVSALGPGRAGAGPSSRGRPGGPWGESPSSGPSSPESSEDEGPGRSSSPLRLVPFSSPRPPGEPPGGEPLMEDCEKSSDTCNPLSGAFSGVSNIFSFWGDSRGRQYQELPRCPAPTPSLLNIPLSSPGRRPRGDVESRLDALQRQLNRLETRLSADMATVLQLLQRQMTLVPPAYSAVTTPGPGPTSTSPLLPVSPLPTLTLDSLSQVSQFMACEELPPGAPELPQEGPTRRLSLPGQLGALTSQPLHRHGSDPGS

SMILES	activation (rescue from dofetilide block), less the hit threshold
COCCCn1c(Cc2csc(Nc3cccc(Cl)c3)n2)nnc1SCC(=O)OC1CCCCC1	-9.88%
CCOc1ccc(N=C2SC(C(=O)O)CC(=O)N2C)cc1 (stereo not drawn)	-10.3%
C/C(CC(=O)Nc1ccc(Cl)cc1)=N\NC(=O)C(=O)NCCO	-8.82%
Cc1nc2ccc(C(=O)O)cc2[nH]1	6.97% (active)
Cc1cc(O)c(C(=O)/C=C/c2c(F)c(F)c(F)c(F)c2F)c(=O)o1	-23.3%
CCOC(=O)/C=C/C(=O)OCC(=O)NC(c1ccccc1)c1ccccc1	-0.47%
Cc1cccc(NC(=O)Cc2ccc(Br)cc2)n1	-12.3%
O=C(NC(=S)NC1CCCCC1)c1ccc(Cl)cc1	-1.76%
COC(=O)c1cccc(-n2[nH]nnc2=S)c1	-7.53%
CC(C)CCNC(=O)C1CCC(CNc2c(N3CCC(C)CC3)c(=O)c2=O)CC1 (stereo not drawn)	-6.27%
O=C(Nc1ccc(-c2cscn2)cc1)C1CCCN(Cc2ccc(CO)o2)C1 (stereo not drawn)	-2.17%
O=C(Cn1cnc2ccccc2c1=O)Nc1cccc(S(=O)(=O)N2CCCCC2)c1	-13.8%
CCC(=O)Nc1cccc(NC(=O)CSc2nnnn2C2CCCC2)c1	-7.7%
CC1(OC(=O)C2CCCC2)C(=O)C=C2C=C(c3ccc(C#N)cc3)OC=C2C1=O (stereo not drawn)	7.34% (active)
CCC1(C)Cc2c(sc3nc(SC)[nH]c(=O)c23)CO1 (stereo not drawn)	-9.23%
CN(C)c1nc(=Nc2cccc(Cl)c2)ss1	40.5% (active)
S=c1[nH]c2ccccc2c2ccccc12	6.26% (active)
Cc1cc(C)c2nc(NC(=O)C3CCCO3)sc2c1 (stereo not drawn)	5.12% (active)
Cc1cc(OC(=O)c2c(Cl)cccc2Cl)nc(C)n1	-14.7%
NC(=O)Cc1ccc2c(c1)[nH]c1ccccc12	-8.6%

SMILES	activation (rescue from dofetilide block), less the hit threshold
CCCCn1c(N)c(N(CCOC)C(=O)c2sc3ccccc3c2Cl)c(=O)[nH]c1=O	-2.36%
NC(=O)COc1ccc(C23CC4CC(CC(C4)C2)C3)cc1	-4.82%
COc1nc(NC2CCCCC2)nc(N2CCCCCC2)n1	-7.83%
CC(C)C(=O)Nc1ccc(C(=O)NNC(=O)c2cccs2)cc1	-4.59%
CCOC(=O)N1CCN(C(=O)CN(c2ccc(C)c(C)c2)S(=O)(=O)c2ccccc2)CC1	-9.17%
O=C(O)CN(Cc1ccco1)S(=O)(=O)c1ccc(F)cc1	-6.3%
Cc1nc2ccc(C(=O)N/N=C/c3ccc(O)cc3)cc2[nH]1	-13.1%
COC(=O)CNC(=O)C(CCSC)NC(C)=O (stereo not drawn) (Ac-[ξM]-Gly-OMe)	-1.31%
CCc1ccc(NC(=O)C(=O)NNC(=O)c2cccs2)cc1	46.7% (active)
CCc1ccc(C2N3CC4([N+](=O)[O-])CN2CC([N+](=O)[O-])(C3)C4(C)C)cc1 (stereo not drawn)	-4.31%
O=[N+]([O-])c1ccccc1S(=O)(=O)Nc1cccc2cccnc12	-0.19%
CCOC(=O)CC(=O)CSc1nc(-c2ccccc2)cc(-c2ccc(Cl)cc2)c1C#N	-4.82%
CCCCn1c(=S)[nH]c2ccccc2c1=O	7.08% (active)
Cc1cc([N+](=O)[O-])ccc1NC(=O)C1CCCO1 (stereo not drawn)	-1.96%
COc1ccc(CNC(=O)C(C)n2nc(C)c3c(C)n(-c4ccccc4)nc3c2=O)c(OC)c1 (stereo not drawn)	-10.8%
Cc1nn(CC2CC2)c(=O)n1N(C)c1ncc(C(F)(F)F)cc1Cl	-8.88%
CCOC(=O)CSC1=N/C(=C/c2ccc(-n3cncn3)cc2)C(=O)N1C(C)=O	-12%
CC1CCN(S(=O)(=O)c2ccc3ncn(CC(=O)N(C)C4CCCCC4)c(=O)c3c2)CC1	-5.76%
Cc1ccc(C)c(C(C)NC(=O)C2CCCO2)c1 (stereo not drawn)	-6.97%
COc1ccc(N2CCN(c3ccc([N+](=O)[O-])nc3)CC2)cc1	7.73% (active)

SMILES	activation (rescue from dofetilide block), less the hit threshold
O=C1c2cccnc2C(=O)N1Cc1cccs1	-8.43%
Nc1nc(SCC(=O)N2CCN(S(=O)(=O)c3ccc(Cl)cc3)CC2)n[nH]1	-4.93%
O=C(COC(=O)c1ccco1)NCc1ccc(Cl)cc1	-0.71%
CN(C)c1cc(N)c2ccccc2n1 (tested in a mixture with another compound)	5% (active)
Cc1cc2c(cc1S(=O)(=O)NCc1ccc(Cl)cc1)OCC(=O)N2	-9.71%
CCOC(=O)c1cccc(NC(=O)CN(c2ccc(C)cc2)S(=O)(=O)c2c(C)noc2C)c1	-0.14%
CCO[C@H]1OC(C(=O)O)=C[C@@H](C2CCCCC2)[C@@H]1CCCO	-4.25%
Cc1ccc(NC(=O)CSc2nnc(CNC(=O)c3ccccc3F)o2)cc1Cl	-8.43%
CC(=O)Cc1nsc(NC(=O)c2ccc(Cl)cc2Cl)n1	-13.1%
S=c1[nH]c(-c2cccs2)cn1-c1ccccc1	8.23% (active)
Cc1ccc(C(C)C)cc1OCC(=O)Nc1ccccc1N1CCCC1	-20.3%
CCC1OC(c2ccc([N+](=O)[O-])cc2)=Nc2ccccc21 (stereo not drawn)	-15.1%
CS(=O)(=O)N(CC(=O)NC1CCCC1)Cc1ccc(F)cc1	1.73%
N/C(=N\OC(=O)CC1CCCCC1)c1ccccc1	-5.76%
CCCCOC(=O)NCN1C(=O)C2C3C=CC(C3)C2C1=O (stereo not drawn)	-3.35%
CC1CCCCC1NC(=O)c1cn(C)c2ccc(S(=O)(=O)N3CCOCC3)cc2c1=O (stereo not drawn)	-5.24%
CC12c3ccccc3C(c3ccccc31)C1C(=O)N(Cc3cccnc3)C(=O)C12 (stereo not drawn)	-9.37%
CCn1c(=S)[nH]c2sc3c(c2c1=O)CCCCC3	37.3% (active)
